“And” between values parts separate entries of the source, which are not always exact repeats. Identical values can stand only once. For part of these data: Results with a measured potency or affinity are listed apart. The source made the active and inactive calls. Unless noted, how the calls were made is not given here.

What is called inhibition is the change of the read-out against control, counted positive when it falls. By viability is commonly meant a read-out of living cells in per cent, often relative to untreated cells.

The target of assay [1] is 6-phosphogluconate dehydrogenase, decarboxylating (Homo sapiens) (UniProt P52209). Nature of the assay: inhibition of human phosphogluconate dehydrogenase – biochemical, recombinant enzyme, NADPH absorbance, primary screen (AID 1159550;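 active means at least 20% inhibition of 6-phosphogluconate dehydrogenase activity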). As to conditions: recombinant 6PGD, NADPH absorbance 341 nm; at 10 µM; stronger effect = higher value.
Chain of 6-phosphogluconate dehydrogenase, decarboxylating (Homo sapiens) (P52209 whole entry, looked up): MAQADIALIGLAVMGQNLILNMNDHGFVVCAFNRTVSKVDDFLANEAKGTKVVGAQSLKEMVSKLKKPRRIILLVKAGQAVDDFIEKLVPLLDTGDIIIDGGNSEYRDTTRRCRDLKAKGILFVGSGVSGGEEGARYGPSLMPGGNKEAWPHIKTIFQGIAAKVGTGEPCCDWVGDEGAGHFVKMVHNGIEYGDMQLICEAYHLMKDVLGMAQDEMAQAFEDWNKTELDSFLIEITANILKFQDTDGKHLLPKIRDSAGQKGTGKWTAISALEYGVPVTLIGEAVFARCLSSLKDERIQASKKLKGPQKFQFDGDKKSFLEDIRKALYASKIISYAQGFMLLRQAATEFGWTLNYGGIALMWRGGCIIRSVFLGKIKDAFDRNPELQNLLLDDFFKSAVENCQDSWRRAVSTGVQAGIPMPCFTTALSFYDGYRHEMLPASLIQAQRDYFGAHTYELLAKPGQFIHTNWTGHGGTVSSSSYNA
Assay [2] is described as follows: EMT-state selective cytotoxicity in co-culture – imaging, PC-3E GFP, TEM4-18 mCherry, primary screen (AID 1345086;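 active means compounds killing one labelled cell type while sparing the other, by normalised counts and ratio limits, not self-fluorescent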;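 on all read-outs here: cells exposed to compound for 72 h before imaging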;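 on red/green cell ratio (normalised): normalised mesenchymal count divided by normalised epithelial count so high means epithelial killing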). The note with it: PC-3E GFP / TEM4-18 mCherry co-culture, imaging cell counts, at 1 µM; for red/green cell ratio (normalised): actives lie on both sides.
Assay [3] deals with Aerobactin synthetase IucA (Klebsiella pneumoniae hvKP1). Briefly: IucA enzyme inhibition, primary screen, biochemical, Spectrum library (AID 1346200).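 Further: 100% = wells without compound and 0% = wells lacking enzyme.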 The note with it: malachite green pyrophosphate, A620, at 8 µM, stronger effect = lower value.
The nature of assay [4]: blockers of polyQ-driven CASP3 activation – cell-based (AID 1583). As to conditions: polyglutamine-induced caspase-3 activation, cell assay; stronger effect = higher value;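 tested at 10 µM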.
The nature of assay [5]: yeast 75Q aggregation reduction – 75Q-TubU reporter (AID 1593). As to conditions: Yeast 75Q polyglutamine aggregation reporter.
Assay [6] is described as follows: restoration of touch response, mutant HTT neurons – whole organism, C. elegans mechanosensory neurons, N-terminal huntingtin (AID 1599). As to conditions: C. elegans polyQ-huntingtin mechanosensory neurons, stronger effect = higher value.
Assay [7] can be described thus: blockers of cytochrome c efflux from mitochondria – biochemical, purified mitochondria (AID 1603).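 Further: mouse liver mitochondria challenged with calcium chloride; signal normalized to the plate average as 100%.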 The note with it: stronger effect = lower value.
A short description of assay [8]: polyglutamine aggregate formation blockers (AID 1604). As to conditions: polyglutamine-induced protein aggregation inhibition assay; stronger effect = higher value; tested at 2.5 µM.
Assay [9] can be described thus: glutamate transport activators, MN-1 cells, MN-1 cell line (AID 1612).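 Further: tested at 1 µM final; 0% = mean of DMSO vehicle wells on each plate; positive means more glutamate uptake than control and negative means less.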 The note with it: MN-1 motor neuron cells, stronger effect = higher value.
A short description of assay [10]: GFP-Q80 aggregate reduction, neuronal-like cells, cell-based, NGF-treated PC12, GFPQ80 (AID 1614).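 Further: lower means fewer inclusions and 0 means no inclusions at all.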 The note with it: PC12 NGF-treated GFP-polyQ80 inclusion reduction.
Assay [11] is described as follows: 75Q-TubH aggregate inhibition, S. cerevisiae, yeast (AID 1616). As to conditions: S. cerevisiae 75Q-TubH polyglutamine aggregation suppression; stronger effect = higher value.
The nature of assay [12]: P. berghei load reduction in hepatocytes – cell-based, HepG2, luciferase luminescence, HepG2 viability, primary screen (AID 624349; in the data active means parasite load remaining mostly below about 12%, no sharp cut-off; inactive means mostly above about 10%;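 further: 100% = mean of DMSO negative control wells on the same plate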). The note with it: P. berghei liver stage in HepG2, luciferase luminescence, concentration not given here; parasite load remaining: stronger effect = lower value; viability: measured here: HepG2 viability without parasites.
Assay [13] is described as follows: viability loss with induced miR-34 in A549 – imaging, A549 dox-inducible miR-34, nuclei and caspase counts, primary screen (AID 1347080;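 active means compounds whose cell count with miR-34 switched on is under 0.7 times the count with it off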). As to conditions: A549 miR-34 inducible, Hoechst nuclei count, 48 h.
The target in assay [14] is Mitogen-activated protein kinase 7 (Homo sapiens) (UniProt Q13164). Briefly: Gal4-ERK5 driven luciferase induction – cell-based, HTS, primary screen (AID 1508626;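 active means luciferase signal above three times the same-plate solvent-only control wells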;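 further: luciferase driven by Gal4-ERK5 fusion binding five Gal4 sites before minimal TATA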). The note with it: HeLa Gal4-ERK5 transactivation, 18 h, at 5 µM, stronger effect = higher value.
Chain of Mitogen-activated protein kinase 7 (Homo sapiens) (Q13164 whole entry, looked up, the tested form may be a part): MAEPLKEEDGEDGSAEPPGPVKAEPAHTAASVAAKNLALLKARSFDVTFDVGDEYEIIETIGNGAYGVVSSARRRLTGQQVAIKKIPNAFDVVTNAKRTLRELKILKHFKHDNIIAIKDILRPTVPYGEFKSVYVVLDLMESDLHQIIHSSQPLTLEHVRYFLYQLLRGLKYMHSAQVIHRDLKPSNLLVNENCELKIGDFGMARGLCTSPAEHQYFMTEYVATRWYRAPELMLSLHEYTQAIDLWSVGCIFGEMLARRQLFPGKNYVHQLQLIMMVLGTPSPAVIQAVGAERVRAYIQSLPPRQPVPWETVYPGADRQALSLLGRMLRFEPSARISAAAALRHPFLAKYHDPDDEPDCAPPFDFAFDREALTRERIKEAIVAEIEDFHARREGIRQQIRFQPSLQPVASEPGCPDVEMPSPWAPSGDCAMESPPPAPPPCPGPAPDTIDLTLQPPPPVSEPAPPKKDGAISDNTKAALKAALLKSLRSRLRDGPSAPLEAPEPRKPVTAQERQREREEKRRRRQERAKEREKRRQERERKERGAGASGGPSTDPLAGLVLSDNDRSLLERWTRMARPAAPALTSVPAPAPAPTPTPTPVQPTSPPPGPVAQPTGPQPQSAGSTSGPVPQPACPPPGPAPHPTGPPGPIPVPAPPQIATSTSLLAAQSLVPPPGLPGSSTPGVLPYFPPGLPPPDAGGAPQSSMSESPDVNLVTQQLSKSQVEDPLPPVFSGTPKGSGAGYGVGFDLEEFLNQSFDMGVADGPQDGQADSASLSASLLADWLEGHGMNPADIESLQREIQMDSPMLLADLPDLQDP
The nature of assay [15]: compounds altering viability of human ES cells (AID 493140).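 Further: cells exposed to compounds for four days before counting.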 As to conditions: human embryonic stem cell survival screen; stronger effect = higher value.
The nature of assay [16]: MELAS cybrid and Rieske KO viability enhancers – cell-based, MELAS cybrids, Rieske KO mouse fibroblasts, CellTiter-Glo, primary screen (AID 1508586;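 active means mean z-score across replicates of 1.96 or higher in either the MELAS or the Rieske mutant cell line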;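 further: z relative to plate mean and SD of compound and empty wells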). As to conditions: low glucose. For orientation: ATP-based viability assays read luminescence as a measure of living cells.
Assay [17] addresses NAD(+) hydrolase SARM1 (Homo sapiens) (UniProt Q6SZW1). Briefly: blocking NAD cleavage by SARM1 SAM-TIR – cell lysate, NAD-Glo luminescence (AID 1508614;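 active means compound whose remaining NAD level is above about 45 nM, limit read from the data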). The note with it: SAM-TIR HEK293T lysate NADase, at 1 µM, stronger effect = higher value.
The mark [18] stands for this setting: measured here: epithelial PC-3E GFP cell survival.
[19] abbreviates: measured here: mesenchymal TEM4-18 mCherry cell survival.
The mark [20] stands for this setting: measured here: relative caspase fold change +Dox/-Dox.
The mark [21] stands for this setting: measured here: total cells with miR-34 induction, stronger effect = lower value.
The mark [22] stands for this setting: measured here: total cells without miR-34 induction.

Chain of NAD(+) hydrolase SARM1 (Homo sapiens) (Q6SZW1 whole entry, looked up): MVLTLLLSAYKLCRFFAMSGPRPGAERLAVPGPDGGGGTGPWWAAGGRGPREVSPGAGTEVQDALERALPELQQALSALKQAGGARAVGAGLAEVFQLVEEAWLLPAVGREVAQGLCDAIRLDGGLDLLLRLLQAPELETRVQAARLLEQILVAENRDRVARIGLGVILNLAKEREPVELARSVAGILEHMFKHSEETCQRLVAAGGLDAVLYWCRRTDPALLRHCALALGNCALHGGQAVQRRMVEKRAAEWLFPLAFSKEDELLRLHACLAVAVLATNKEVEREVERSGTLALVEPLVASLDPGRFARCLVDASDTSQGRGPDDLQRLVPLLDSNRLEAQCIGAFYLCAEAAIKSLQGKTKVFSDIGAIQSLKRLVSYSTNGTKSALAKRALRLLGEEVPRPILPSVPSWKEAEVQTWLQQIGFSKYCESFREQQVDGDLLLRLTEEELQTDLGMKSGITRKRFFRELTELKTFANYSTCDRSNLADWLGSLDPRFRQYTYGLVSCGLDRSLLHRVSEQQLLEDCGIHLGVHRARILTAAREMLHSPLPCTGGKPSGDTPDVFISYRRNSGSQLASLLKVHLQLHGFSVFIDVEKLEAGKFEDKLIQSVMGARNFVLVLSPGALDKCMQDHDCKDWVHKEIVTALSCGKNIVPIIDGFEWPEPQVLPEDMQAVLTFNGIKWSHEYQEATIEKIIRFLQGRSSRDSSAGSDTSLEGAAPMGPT

`N[C@H](CO)Cc1ccccc1`: in assay [1], the inhibition is 1.18% (inactive). Moreover, the red/green cell ratio (normalised) in assay [2] was 1 (inactive). For the same compound, the normalised cell number in assay [2] (setting [18]) was 1.16; in assay [2] (setting [19]), 1.17. Moreover, in assay [3], the activity remaining was 102% (inactive).

As to `CN[C@@H](C)[C@@H](O)c1ccccc1`, the inhibition is 11.2% in assay [4] and 2.73% (inactive) in assay [1]. This compound also registered a score in assay [5] of 1.57. In [6], this compound returned a rescue above control of -0.65. Further, in assay [7], the cytochrome c release ratio came out at 0.84. This compound also gave an inhibition of aggregation in assay [8] of 80.3%. Besides, the glutamate uptake change in [9] is -5.15%. Besides, in [10], the inclusion score came to 2. Also, the aggregation suppression score in [11] was determined as 1.15. For the same compound, the parasite load remaining in [12] was 106% (inactive) and 61.4% (inactive). Besides, the viability in [12] was 73.1% and 87.5%. Further, the red/green cell ratio (normalised) in assay [2] was 1.05 (inactive). Moreover, the normalised cell number was 1.12 in [2] (setting [18]) and 1.18 in assay [2] (setting [19]). Further, the activity remaining in [3] was 98.2% (inactive). Also, the fold change was 0.905 (inactive) in assay [13] (stronger effect = lower value) and 3.17 in assay [13] (setting [20]). Moreover, the results for the cell count in assay [13] (setting [21]) and in assay [13] (setting [22]) were 11300 and 12500, respectively. The luciferase signal in assay [14] was 36 AU (inactive).

For the compound `CC1=C(O)C(=O)C=C2C1=CC=C1[C@@]2(C)CC[C@@]2(C)[C@@H]3C[C@](C)(C(=O)O)CC[C@]3(C)CC[C@]12C`, the inhibition in assay [1] is -29.5% (inactive). Also, in assay [2], the red/green cell ratio (normalised) is 0.62 (inactive). Further, the normalised cell number stood at 0.09 in assay [2] (setting [18]) and 0.05 in assay [2] (setting [19]). In addition, the activity remaining in assay [3] is 122% (inactive). For the same compound, the fold change in assay [13] (stronger effect = lower value) is 0.911 (inactive); in assay [13] (setting [20]), 1.02. Further, the results for the cell count in assay [13] (setting [21]) and in assay [13] (setting [22]) were 948 and 1040, respectively. For the same compound, the luciferase signal in assay [14] is 360 AU (inactive).

Take `COc1cc2c(cc1OC)C(C)NCC2` (stereo not given): the survival in assay [15] was 7.17 (inactive). For the same compound, the parasite load remaining in assay [12] was 65.2% (inactive) and 87.3% (inactive). In addition, the viability in assay [12] was 106% and 76.1%. Besides, the inhibition in assay [1] was -13.1% (inactive). Further, in [2], the red/green cell ratio (normalised) was 1.03 (inactive). The normalised cell number stood at 0.91 in [2] (setting [18]) and 0.94 in [2] (setting [19]). Moreover, the activity remaining in assay [3] is 101% (inactive). The fold change was 0.83 (inactive) in assay [13] (stronger effect = lower value) and 1.56 in assay [13] (setting [20]). In addition, the results for the cell count in assay [13] (setting [21]) and in assay [13] (setting [22]) were 9140 and 11000, respectively. In [14], the luciferase signal was 36 AU (inactive).

For the compound `O=C1C(Cl)=C(Cl)C(=O)C(Cl)=C1Cl`, in assay [1], the inhibition is 3.96% (inactive). The red/green cell ratio (normalised) in assay [2] was 1.04 (inactive). Further, the normalised cell number is 1 in assay [2] (setting [18]) and 1.04 in [2] (setting [19]). In addition, the activity remaining in assay [3] was 100% (inactive).

As to `CCCCCCCCCCCCCCCC[n+]1ccccc1`, the inhibition was 55.6% in [4] and 10.7% (inactive) in assay [1]. For the same compound, the score in assay [5] was -0.08. In [6], this compound yielded a rescue above control of 0. Further, in [7], the cytochrome c release ratio was 3.74. The compound further registered an inhibition of aggregation in assay [8] of 52.2%. In addition, the glutamate uptake change in [9] is -18.1%. For the same compound, in assay [11], the aggregation suppression score was -0.00459. In assay [12], the parasite load remaining is -0.13% (inactive) and -0.08% (inactive). Also, the viability in assay [12] was 14.3% and 4.9%. In assay [2], the red/green cell ratio (normalised) was 0.76 (inactive). Besides, the normalised cell number was determined as 0.52 in [2] (setting [18]) and 0.4 in [2] (setting [19]). The activity remaining in assay [3] is 111% (inactive). In addition, the fold change in assay [13] (stronger effect = lower value) was 0.867 (inactive) and 0.767 (inactive); in assay [13] (setting [20]), 1.06 and 4.42. The cell count in assay [13] (setting [21]) was 1850 and 1610; in assay [13] (setting [22]), 2130 and 2090. The z-score was -0.367 (inactive) in [16] (MELAS cybrid survival, CellTiter-Glo 48 h, stronger effect = higher value) and -0.303 in assay [16] (Rieske KO mouse fibroblast survival, CellTiter-Glo 72 h). For the same compound, the remaining NAD in [17] was 10 nM (inactive). Moreover, the luciferase signal in assay [14] is 96 AU (inactive).

The values above are taken from PubChem BioAssay.
